Experimental data as given in PubChem BioAssay AID1159580 (chemical genetic matrix, 2015).
“And” between values parts separate entries of the source, which are not always exact repeats. Equal entries are not always repeated. About 2,000 (36%) of roughly 5,500 compounds were called active. Inconclusive results (about 18%) are left out. Cut-off read from the data, not from the text of the source: active = normalized growth mostly below about 0.91 (no sharp cut-off); inconclusive = no clear call, values can overlap the other calls; inactive = mostly above about 0.92. The list shows a part of the results.

Experiment: chemical genetic growth profiling, strain panel (AID 1159580);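 note: tested at 20 µM; growth read once vehicle control cultures reached saturation at 30 °C; 1 = growth at the plate median or of vehicle wells; lower values mean less growth of the strain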
Details: S. cerevisiae deletion strains, growth OD

Measured: normalized growth

Cc1ccc(C(=O)c2ccc(CC(=O)O)n2C)cc1
inactive: locus YAL021C, strain ccr4, hits give low values 1.03 | locus YAL026C, strain drs2, hits give low values 1.02 | locus YAL030W, strain snc1, hits give low values 1.01 | locus YBL061C, strain skt5, hits give low values 1.01 | locus YBR009C, strain hhf1, hits give low values 0.973 | locus YBR021W, strain FUR4, hits give low values 1.01 | locus YBR023C, strain chs3, hits give low values 1 | locus YBR229C, strain ROT2, hits give low values 1 | locus YBR231C, strain swc5, hits give low values 1.02 | locus YBR279W, strain paf1, hits give low values 1 | locus YCL011C, strain gbp2, hits give low values 0.999 | locus YCL016C, strain dcc1, hits give low values 0.996 | locus YCL029C, strain bik1, hits give low values 0.968 | locus YCL061C, strain MRC1, hits give low values 0.995 | locus YCL069W, strain vba3, hits give low values 0.986 | locus YCR088W, strain abp1, hits give low values 1 | locus YDL005C, strain med2, hits give low values 1.03 | locus YDL035C, strain GPR1, hits give low values 1.01 | locus YDL040C, strain nat1, hits give low values 1.01 | locus YDL074C, strain BRE1, hits give low values 1.01 | locus YDL101C, strain DUN1, hits give low values 1.01 | locus YDL134C, strain PPH21, hits give low values 0.996 | locus YDL185W, strain tfp1, hits give low values 0.977 | locus YDL192W, strain arf1, hits give low values 0.98 | locus YDR001C, strain nth1, hits give low values 1 | locus YDR069C, strain doa4, hits give low values 0.999 | locus YDR101C, strain arx1, hits give low values 0.985 | locus YDR137W, strain rgp1, hits give low values 1 | locus YDR150W, strain NUM1, hits give low values 1.01 | locus YDR159W, strain sac3, hits give low values 0.956 | locus YDR162C, strain NBP2, hits give low values 0.995 | locus YDR195W, strain ref2 1.03 | locus YDR297W, strain sur2, hits give low values 0.991 | locus YDR318W, strain mcm21, hits give low values 0.956 | locus YDR334W, strain swr1, hits give low values 1.01 | locus YDR335W, strain msn5, hits give low values 1.01 | locus YDR388W, hits give low values 0.972 | locus YDR392W, strain spt3, hits give low values 0.88 | locus YDR502C, strain sam2, hits give low values 0.97 | locus YEL003W, strain gim4, hits give low values 1.01 | locus YEL037C, strain rad23, hits give low values 0.999 | locus YEL061C, strain CIN8 (second series), hits give low values 0.999 | locus YEL061C, strain CIN8, hits give low values 0.998 | locus YER015W, strain faa2, hits give low values 1.01 | locus YER016W, strain bim1, hits give low values 0.999 | locus YER110C, hits give low values 0.969 | locus YER111C, strain swi4, hits give low values 1.01 | locus YER155C, strain BEM2 (second series), hits give low values 0.957 | locus YER155C, strain BEM2, hits give low values 0.996 | locus YER167W, strain BCK2, hits give low values 0.998 | locus YFR010W, strain ubp6, hits give low values 0.997 | locus YGL078C, strain dbp3, hits give low values 0.977 | locus YGL086W, strain mad1, hits give low values 0.985 | locus YGL167C, strain pmr1, hits give low values 1.01 | locus YGL173C, strain kem1, hits give low values 0.985 | locus YGL227W, strain vid30, hits give low values 1 | locus YGL240W, strain doc1, hits give low values 1.01 | locus YGL248W, strain PDE1, hits give low values 1.02 | locus YGL253W, strain hxk2, hits give low values 0.992 | locus YGR078C, strain PAC10, hits give low values 1 | locus YGR135W, strain pre9, hits give low values 0.97 | locus YGR229C, strain SMI1, hits give low values 1.01 | locus YGR252W, strain gcn5, hits give low values 0.975 | locus YHR013C, strain ard1, hits give low values 1.03 | locus YHR027C, strain rpn1, hits give low values 1.01 | locus YHR030C, strain SLT2, hits give low values 1 and 0.957 | locus YHR079C, strain IRE1 (second series), hits give low values 0.964 | locus YHR079C, strain IRE1, hits give low values 0.976 | locus YHR094C, strain hxt1, hits give low values 0.973 | locus YHR129C, strain ARP1, hits give low values 1 | locus YHR142W, strain chs7, hits give low values 1.02 | locus YHR200W, strain rpn10, hits give low values 0.979 | locus YIL066C, strain RNR3, hits give low values 1 | locus YIL073C, strain SPO22, hits give low values 0.924 | locus YIL125W, strain kgd1, hits give low values 0.985 | locus YIR030C, strain dcg1, hits give low values 0.978 | locus YJL092W, strain hpr5, hits give low values 1.02 | locus YJL095W, strain BCK1 (second series), hits give low values 1.02 | locus YJL095W, strain BCK1, hits give low values 1.01 and 0.969 | locus YJL115W, strain asf1, hits give low values 1.03 | locus YJL129C, strain trk1, hits give low values 1.02 | locus YJL134W, strain LCB3, hits give low values 1 | locus YJL154C, strain vps35, hits give low values 1.01 | locus YJL164C, strain tpk1, hits give low values 0.997 | locus YJL166W, strain qcr8, hits give low values 1.02 | locus YJL168C, strain set2, hits give low values 0.975 | locus YJL187C, strain SWE1 (second series), hits give low values 1 | locus YJR043C, strain POL32, hits give low values 0.995 | locus YJR066W, strain TOR1, hits give low values 0.929
